# Experimental data as given in PubChem BioAssay.
# Activity calls are given as the source filed them. The rule behind the calls is not given here.
# What was measured:
# [1] = liver-stage malaria parasite load reduction – cell-based, known kinase inhibitor set, luminescence, hepatoma host viability (AID 624392); settings: Plasmodium liver stage in hepatoma cells, luciferase luminescence, concentration not given here; liver cell % of control: measured here: host liver cell viability; parasite % of control: stronger effect = lower value;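 note: infected cells incubated roughly two days before readout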
# [2] = altered dexamethasone sensitivity, NF-kB reporter, cell-based, luciferase, IL-1B stimulus (AID 624486); settings: IL-1B + dexamethasone, luminescence; percent of negative control (+Dex): actives lie on both sides, concentration not given here; z-score: measured here: IL-1B alone, no Dex;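 for percent of negative control (+Dex): 100% = mean signal of vehicle control wells on the plate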
# [3] = molecular target: Cellular tumor antigen p53 (Homo sapiens) (UniProt P04637); test: GFP-p53 level modulators in HPV16+ cells – imaging, known kinase inhibitor set, EGFP/DsRed ratio (AID 1053116); settings: GFP-p53 stability, stronger effect = higher value; EGFP object count: measured here: GFP-p53 positive objects count;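 note: cells exposed to compounds for 24 h at 37 °C before reading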
# [4] = inducers of IRF3 signaling, differentiated THP-1 – cell-based, PMA-stimulated THP-1, luminescence (AID 1053176); settings: PMA-differentiated THP-1, IRF3 reporter luminescence; stronger effect = higher value
# Cellular tumor antigen p53 (Homo sapiens), sequence (P04637 whole entry, looked up): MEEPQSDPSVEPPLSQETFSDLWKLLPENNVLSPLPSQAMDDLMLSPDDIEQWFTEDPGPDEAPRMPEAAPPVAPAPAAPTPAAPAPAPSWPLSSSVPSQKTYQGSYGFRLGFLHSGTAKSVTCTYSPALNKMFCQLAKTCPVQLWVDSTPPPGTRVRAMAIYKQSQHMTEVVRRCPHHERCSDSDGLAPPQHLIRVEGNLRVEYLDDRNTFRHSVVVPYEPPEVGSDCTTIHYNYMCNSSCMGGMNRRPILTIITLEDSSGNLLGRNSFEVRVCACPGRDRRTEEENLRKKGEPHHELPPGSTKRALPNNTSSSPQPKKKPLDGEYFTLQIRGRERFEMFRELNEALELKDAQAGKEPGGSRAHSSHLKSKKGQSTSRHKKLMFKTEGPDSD
Compound,liver cell % of control [1] [%],parasite % of control [1],percent of negative control (+Dex) [2],z-score [2],EGFP object count [3],EGFP/DsRed ratio [3],fraction signal [4]
Cn1cc(C2=C(c3cn(CCCCCN)c4ccccc34)C(=O)NC2=O)c2ccccc21,105,35.6% (inactive),99.5% (inactive),0.77,13.5,0.639 (inactive),0.0035 (inactive)
O=C1NC(=NCc2ccccc2)SC1=Cc1ccc2ncccc2c1,99.5,34.9% (inactive),92.5% (inactive),-0.26,7,0.173 (inactive),-0.003 (inactive)
Cn1cc(C2=C(c3cn(C)c4c(N)cccc34)C(=O)NC2=O)c2ccccc21,92.4,40.1% (inactive),108% (inactive),-1.47,87.5,1.36 (active),-0.003 (inactive)
CC(=O)NC(Cc1ccc(OP(=O)(O)O)cc1)C(=O)NC1CCC(=O)N2CCCC(C(=O)NCc3cccc4ccccc34)N2C1=O (stereo unspecified),98.5,45.1% (inactive),100% (inactive),-0.165,8,0.214 (inactive),-0.0075 (inactive)
Cn1cc(C2=C(c3ccsc3)C(=O)NC2=O)c2ccccc21,108,30% (inactive),92.5% (inactive),-0.045,3.5,0.27 (inactive),-0.0155 (inactive)
Cn1cc(C2=C(c3ccc4ccccc4c3)C(=O)NC2=O)c2ccccc21,105,53.6% (inactive),94% (inactive),-0.025,3,0.0576 (inactive),-0.001 (inactive)
O=[N+]([O-])c1ccc2c(c1)C(c1ccccc1Cl)=Nc1c(n[nH]c1-c1cccnc1)N2,237,4.98% (inactive),102% (inactive),-0.45,8,0.194 (inactive),0.01 (inactive)
COc1ccc(C2=C(c3cn(C)c4ccccc34)C(=O)NC2=O)cc1OC,215,12.7% (inactive),100% (inactive),-0.425,13,0.28 (inactive),-0.003 (inactive)
O=[N+]([O-])c1ccc2c(c1)C(c1ccccc1Cl)=Nc1cn[nH]c1N2,101,21.4% (inactive),109% (inactive),-0.52,12,0.495 (inactive),-0.005 (inactive)
CC(=O)NC(Cc1ccc(OP(=O)(O)O)cc1)C(=O)NC1CCC(=O)N2CCCC(C(=O)Nc3cccc4ccccc34)N2C1=O (stereo unspecified),103,47% (inactive),104% (inactive),0.475,6.5,0.135 (inactive),-0.007 (inactive)
Cn1c(=O)c(Oc2ccc(F)cc2F)cc2cnc(NCCS(C)(=O)=O)nc21,117,60.7% (inactive),101% (inactive),0.95,1,0.00515 (inactive),0.0015 (inactive)
Nc1c(C(=O)c2cccc(CCC3(O)CCCC3)c2)cnn1-c1ccc(F)cc1,112,81% (inactive),105% (inactive),-0.24,2.5,0.0989 (inactive),-0.0005 (inactive)
Nc1c(C(=O)c2cccc(C#CCO)c2)cnn1-c1ccc(F)cc1,100,58.9% (inactive),108% (inactive),1.13,1.5,0.0236 (inactive),0.008 (inactive)
Cn1c(=O)c(Oc2ccc(F)cc2F)cc2cnc(NC3CCS(=O)(=O)CC3)nc21,106,43.3% (inactive),97.5% (inactive),0.51,5,0.324 (inactive),0.001 (inactive)
Nc1c(C(=O)c2cccc(CCCN3CCOCC3)c2)cnn1-c1ccc(F)cc1,97.8,48.1% (inactive),109% (inactive),1.09,6,0.339 (inactive),-0.005 (inactive)
O=C1NC(O)C(c2c[nH]c3ccccc23)=C1c1c[nH]c2ccccc12 (stereo unspecified),141,47.1% (inactive),93% (inactive),0.455,4,0.15 (inactive),0.001 (inactive)
Cn1c(=O)c(Oc2ccc(F)cc2F)cc2cnc(NC(C)(C)CO)nc21,114,73.2% (inactive),106% (inactive),1.07,3,0.148 (inactive),0.023 (inactive)
Cn1cc(C2=C(c3cn(C)c4ccc(Cl)cc34)C(=O)NC2=O)c2ccccc21,77,33.5% (inactive),114% (inactive),-1.06,156,0.929 (active),-0.0075 (inactive)
